# Most compounds without a hit are left out; they make up all but 11% or so of the library.
# CBFb-RUNX1 inh = CBF-beta/RUNX1 interaction disruption; Q01196+Q13951; AlphaScreen CBFb-His/RUNX1-biotin binding, biochemical; Potency, µM (highest dose often 59.8 µM), for inactives: top-dose activity, negative = inhibition, usual class: inhibitors; 230,000 tested, under 10 active; AID 1477; also: % of control where 0% means no effect
#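 Bead-based AlphaScreen assay; binding partners His-tagged CBF-beta and biotinylated RUNX1 at 30 nM each. Compound exposure 15 min after a 20-min protein preincubation; bead step 90 min; all steps at room temperature.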
# HTT aggregate = reduces HttQ103-GFP aggregates in PC12 cells | PC12 HttQ103-GFP aggregates, Acumen cytometry, 40 h | Potency, µM (series often up to 46.1 µM), without a hit: top-dose activity change, negative = inhibition, usual class: inhibitors | actives 1.1% (n = 220,000) | AID 1688; also: potency is read from the fitted curve at half-maximal effect; % is scaled to controls: 0 for no effect and ±100 for the full control effect; nearly all actives have a fitted effect of over 60% in size
#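 Huntingtin Q103 exon 1–GFP aggregates in induced PC12 cells (100 nM tebufenozide) were quantified by cytometry from lysates, with compounds dosed in titration.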
# HTT ATP protect = cytoprotection in Huntington HTT-Q103 PC12 cell model | PC12 HTT-Q103 induced, cytoprotection, ATP luminescence, 40 h | Potency, µM (series often up to 56.4 µM), for the others: cytoprotection (ATP increase), actives largely listed as activators | AID 1471 | actives 0.14% (n = 230,000); also: potency is read from the fitted curve at half-maximal effect; % of control where 0% means no effect; nearly all actives have a fitted effect of over 45% in size
#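 Compounds added alongside 100 nM tebufenozide, which induces toxic Q103 huntingtin exon 1-GFP in stable PC12 cells; surviving cells quantified by luminescent ATP measurement. Medium: phenol red-free DMEM, 5% equine and 5% calf serum.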
# PNC assembly inh = perinucleolar compartment assembly inhibition; PC3M PTB-GFP, PNC prevalence imaging, 16 h; hits give low values; activity change (PNC), negative = inhibition, % at 10 µM; actives 3.1% (n = 140,000); AID 2417;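 active = readout at or below -70, meaning at least 70% loss of cells showing the perinucleolar compartment, a nuclear body marking cancer cells; inconclusive = readout between -30 and a set limit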;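 also: plate controls were DMSO wells for no effect and camptothecin positive control wells for full effect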
#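 Read-out is percentage of cells bearing a perinucleolar compartment, from automated 20x imaging of fixed, Hoechst-stained PC3M PTB-GFP cells. Cells were seeded 4 h, then exposed 16 h to compound (23 nl of library stock) in duplicate plates.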
# HPGD block = inhibitors of human 15-hydroxyprostaglandin dehydrogenase (HPGD) | P15428 | purified HPGD, NADH fluorescence kinetic, PGE2 substrate | Potency, µM, without a hit: top-dose activity change, negative = inhibition, actives largely listed as inhibitors | actives 4.3% (n = 150,000); active = well fitted inhibition curve with a large enough effect, not every such curve was filed as active; inconclusive = small, poorly fitted or top-dose-only effect, or another doubt; inactive = no such curve, though single readings can be large or run the other way; also: potency is read from the fitted curve at half-maximal effect; % is scaled to controls: 0 for no effect and ±100 for the full control effect
#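 NADH formation kinetics: reaction with 30 uM PGE2 and 1 mM NAD+ (final), 20 nM enzyme, Tris-HCl pH 8 with Tween 20, after 15 min compound preincubation at room temperature. Fluorescence change, last versus first of five reads.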
# ALDH1A1 block = inhibitors of human aldehyde dehydrogenase 1A1; Purified ALDH1A1, NADH fluorescence, propionaldehyde substrate; P00352; actives 7.3% (n = 220,000); Potency, µM (top dose mostly 75.3 µM), for the others: at the top dose activity, negative = inhibition, usual class: inhibitors; active = well fitted inhibition curve with a large enough effect, not every such curve was filed as active; inconclusive = small, poorly fitted or top-dose-only effect, or another doubt; inactive = no such curve, though single readings can be large or run the other way;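 also: potency is read from the fitted curve at half-maximal effect; plate controls were no enzyme wells and a reference inhibitor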
# Target sequence (P00352 whole entry, looked up): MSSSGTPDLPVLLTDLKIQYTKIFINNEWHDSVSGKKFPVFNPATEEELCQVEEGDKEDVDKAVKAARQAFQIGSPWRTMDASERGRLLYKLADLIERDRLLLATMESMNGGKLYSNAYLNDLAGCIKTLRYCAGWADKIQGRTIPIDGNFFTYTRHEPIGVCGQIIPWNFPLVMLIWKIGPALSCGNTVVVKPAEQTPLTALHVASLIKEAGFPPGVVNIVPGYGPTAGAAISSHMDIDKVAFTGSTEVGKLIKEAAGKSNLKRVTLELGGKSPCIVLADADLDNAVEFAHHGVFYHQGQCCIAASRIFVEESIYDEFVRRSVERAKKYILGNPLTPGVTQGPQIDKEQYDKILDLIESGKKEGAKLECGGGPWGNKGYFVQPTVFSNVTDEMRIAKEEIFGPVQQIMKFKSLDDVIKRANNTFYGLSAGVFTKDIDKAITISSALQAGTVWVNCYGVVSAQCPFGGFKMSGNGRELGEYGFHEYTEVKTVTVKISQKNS
# * hit, by the source's call; ? = inconclusive; nt = no result given; [ ] = dose if it differs, or a comment. Unless noted, calls follow the shape of the dose curve; as a rule, active = well fitted curve in the direction sought with a large enough effect; inconclusive = small, poorly fitted or top-dose-only effect, or another doubt; inactive = no such curve, though single readings can be large; an effect the other way counts as inactive or inconclusive.
SMILES,CBFb-RUNX1 inh,HTT aggregate,HTT ATP protect,PNC assembly inh,HPGD block,ALDH1A1 block
CSC1CCCCC1(O)CSc1nc2c(cc1C#N)CCCC2 (stereo not drawn),2%,14%,1%[1.9 µM],?,7.9µM*,7.9µM*
O=C(N/N=C/c1ccc(F)cc1)c1c(O)c2ccccc2[nH]c1=O,4%,3.5µM*,-51%[10 µM],19,nt,2%
Cc1ccc(S(=O)(=O)CCc2nnc(NC(=O)CCl)s2)cc1C,2%,-9%[9.22 µM],16%[10 µM],nt,nt,1µM*
N#CCc1ccc(C(=O)c2ccccc2)s1,4%,-4%,21%[10 µM],-82*,28µM*,?
O=C(N/N=C/c1ccc(-c2ccccc2Cl)o1)c1ccccc1,0%,-11%,-74%,nt,nt,?
Cc1nnc(SCC(=O)Nc2ccc(N3CCOCC3)cc2)n1-c1ccccc1,-2%,9%,-8%,4,5%,-6%
CC[C@H](C)N(C)C(=O)c1cc2ccccc2c(-c2ccccc2Cl)n1,3%[21.7 µM],nt,19%,nt,3%,-1%
Nc1c(C(=O)N2CCOCC2)sc(=S)n1-c1ccccc1,0%,-20%,-5%[0.074 µM],40,11µM*,8.9µM*
Cc1nn(Cc2ccccc2)c(C)c1NC(=O)CSc1nc(C2CC2)nc2c1cnn2-c1ccccc1,12%,?,15%[10 µM],-88*,-24%,4%
CCC(C)c1ccc(NC(=S)NC2CCN(Cc3ccccc3)CC2)cc1 (stereo not drawn),0%,?,17%[10 µM],?,-9%,7.1µM*
CO[C@@H]1COC(=O)CCC[C@@H](C)[C@H](OC)COC(=O)[C@H](Cc2ccccc2)NC(=O)C/C=C\[C@H]1C,12%[13.1 µM],nt,?,nt,nt,0.016µM*
COc1ccc(Br)cc1CN(C)C(C)C(=O)Nc1cccc(C(C)=O)c1 (stereo not drawn),?,-7%,-37%,nt,nt,10µM*
Cc1ccc(S(=O)(=O)N[C@@H](CCc2ccccc2)CC(=O)C(C)(C)C)cc1,-8%[13.1 µM],nt,-46%[10 µM],nt,nt,-17%[13.5 µM]
CC(C)(C)C(=O)Nc1nc(=S)ss1,1%,-2%,8%,29,32µM*,5.6µM*
COc1ccc(NC(=O)CSc2ccc(-c3ccccn3)nn2)cc1OC,nt,12%,15%[10 µM],17,-14%,14µM*
CC(=O)Nc1nc2cc3c(cc2s1)OCO3,3%,-5%,-9%,42,-5%,16%
N#Cc1ccc(N=c2ssnc2Cl)cc1,-3%,4%,-80%,?,2µM*,1.6µM*
S=c1[nH]nc(Nc2cccc3ccccc23)s1,-6%,4%[9.22 µM],37%[10 µM],nt,nt,nt
Cc1oc2c(c1C(=O)c1ccc(Cl)cc1)C(=O)C(=O)c1ccccc1-2,?,?,-109%,95,-26%,?
CCCn1cnc2c(sc3nc4c(cc32)CSC(C)(C)C4)c1=O,3%,-19%,-8%[10 µM],?,-26%,0.56µM*
COc1ccc(/C=N/NC(=O)CCn2cnc(-c3ccccc3)c2-c2ccccc2)cc1,?,?,-44%[10 µM],-108*,-5%,?
COc1cccc(-c2cc(=O)c3cc(O)ccc3o2)c1,2%[21.7 µM],nt,5%[1.9 µM],nt,-15%,-1%
O=c1nc(/C=C/c2cc([N+](=O)[O-])ccc2Cl)cc(C(F)(F)F)[nH]1,4%,?,7%[10 µM],-27,3.2µM*,?
Cc1ccc(-c2[nH]ncc2/C=N/n2c(COc3ccccc3C)nc3ccccc3c2=O)cc1,-15%,-3%,-10%[10 µM],-28,-3%,?
C=CC(C)(C)c1c2c(c(O)c3c(=O)c4ccc(O)c(O)c4oc13)C=CC(C)(C)O2,-12%,nt,-234%,nt,-9%,-2%
SMILES,CBFb-RUNX1 inh,HTT aggregate,HTT ATP protect,PNC assembly inh,HPGD block,ALDH1A1 block
CCOC(=O)Oc1c(OC)cc(C(=O)O[C@H]2C[C@H]3CN4CCc5c([nH]c6cc(OC)ccc56)[C@@H]4C[C@H]3[C@@H](C(=O)OC)[C@@H]2OC)cc1OC,-21%[21.7 µM],10%[20.6 µM],?,nt,-13%,3%[20.9 µM]
Cc1nn(-c2ccccc2)c(C)c1NC(=O)COc1ccc(C#N)cc1,2%,1%,nt,-80*,-8%,4%
CCC(CO)n1c(SCc2cc(=O)oc3cc(C)ccc23)nc2ccccc2c1=O (stereo not drawn),3%,28%,5%,?,-12%,4.5µM*
CCC(Sc1nc2cc3c(cc2c(=O)n1Cc1ccco1)OCO3)C(=O)Nc1ccccc1OC (stereo not drawn),4%,1%,-13%,22,-16%,1.1µM*
O=C(O)CSc1nnc(COc2ccc([N+](=O)[O-])cc2)n1-c1ccccc1,12%,-10%[9.22 µM],-5%[10 µM],nt,nt,20µM*
CCOC(=O)c1c(C)n(C)c2ccc(OC)c(NC(=O)CN3CCN(C4CCCCC4)CC3)c12,0%,12%,2%,?,-9%,?
O=C(CNC(=S)NC(=O)c1ccco1)c1ccccc1,2%,6%,-2%,-5,-14%,20µM*
Cc1cc(-c2ccccc2)c(C#N)c(=S)[nH]1,-5%,8%,6%[10 µM],1,14µM*,7.9µM*
Cc1nn(-c2ccccc2)c(Cl)c1C(=O)Nc1nnc(C2CCCC2)s1,17%,?,-24%[10 µM],-85*,-19%,2.8µM*
O=C1c2ccccc2-c2ccc(N=[N+]([O-])c3ccc4c(c3)C(=O)c3ccccc3-4)cc21,nt,nt,7%[10 µM],nt,-10%,8%[13.5 µM]
CS(=O)(=O)Nc1cccc(-c2ccc3ncnc(NC4CCNCC4)c3c2)c1,nt,nt,-38%,nt,nt,?
Cc1cc(-n2c(C)cc(C(=O)CSc3nnnn3-c3ccccc3)c2C)no1,-15%,?,-12%[10 µM],-16,-12%,7.1µM*
COc1ccccc1-n1c(C)nc2cc(C(=O)NCCN3CCOCC3)ccc21,2%,-17%,-36%,nt,nt,-2%
O=C(CSc1nnc(NCc2ccccc2)s1)N1CCOCC1,-4%,10%,nt,-4,-13%,13%
O=C(NCC1CCCO1)c1ccc2c(=O)n(Cc3ccco3)c(SCC(=O)N3CCCC3)nc2c1 (stereo not drawn),5%,-8%,7%,39,?,?
COC(=O)C/C=C\[C@H](C)[C@@H](OC)c1ccccc1Br,2%[13.1 µM],nt,-7%[10 µM],nt,nt,-4%[13.5 µM]
COc1ccc(CCn2c(C)cc(C(=O)CCl)c2C)cc1OC,-16%,?,9%[10 µM],nt,nt,0.11µM*

# Source: PubChem BioAssay (National Center for Advancing Translational Sciences (NCATS))
